These results are taken from PubChem BioAssay AID504850 (National Center for Advancing Translational Sciences (NCATS), 2011).

SMILES strings stand for the structures. Hit rate of the full screen: of about 2,300 compounds, about 1,200 (52%) were called active. Another 34% or so got no clear call; they are omitted. Calls come from the whole dose curve; as a rule, active = well fitted inhibition curve with a large enough effect; inconclusive = small, poorly fitted or top-dose-only effect, or effect the other way; inactive = no such curve, though single readings can be large or run the other way. So high a share suggests a set chosen from earlier hits. This is one part of the list.
Potency is the fitted concentration of half-maximal effect.

A short description of this assay: Confirmation screen for delayed death inhibitors of the malarial parasite plastid, 48 hour incubation. Note: nearly all actives have a fitted effect of over 65% in size. The following applies: P. falciparum-infected erythrocytes, luciferase growth; series mostly up to 28.7 µM. Summed up:
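Erythrocytes infected with luciferase-expressing P. falciparum (2% hematocrit, 0.1% parasitemia) incubated with compounds 48 hours at 37 C, 5% CO2, in RPMI/Albumax. Growth inhibition scored as reduced luminescence after detection reagent.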
As to `Cc1cc(C(=O)NC2CCCc3c2cnn3-c2cccc(C)c2C)no1` (centres undefined), the Potency result is “inactive”.
`COc1ccc(N(C)S(=O)(=O)c2cccc(C(=O)NCc3ccc(C)cc3)c2)cc1`: the Potency was 12.6 µM (active).
On to `COc1ccc(CCNS(=O)(=O)c2ccc(Br)s2)cc1`, for which the Potency entry was “inactive”.
On to `CCOc1ccc(C2C3=C(Nc4nc(N)[nH]c(=O)c42)c2ccccc2C3=O)cc1` (centres undefined), for which the Potency was 14.1 µM (active).
With `CN(CCc1ccccn1)C(=O)c1ccc(OC2CCN(CCc3ccccc3)CC2)cc1`, the Potency is 14.1 µM (active).
Take `CCOc1ccc(C2c3[nH]c4ccccc4c3CCN2Cc2cccn2-c2ncccn2)cc1` (centres undefined): the Potency was 12.6 µM (active).
For `Cc1[nH]c(C)c(C(=O)/C=C/c2ccc([N+](=O)[O-])cc2)c1C` the value was 12.6 µM (active); for `Cc1cccc(C)c1NC(=O)CCCSc1nnc(-c2ccc(F)cc2)n1-c1ccccc1`, 15.8 µM (active); for `O=C(/C=C/c1ccccc1Cl)c1ccccc(=O)c1O`, 10 µM (active).
As for `CC(=O)c1ccc(NC(=O)C2Cc3ccccc3CN2C(=O)c2ccccc2)cc1` (centres undefined), the figure is 14.1 µM (active); as for `C(=C\c1nc(N2CCCCCC2)c2ccccc2n1)/c1ccccc1`, 6.31 µM (active).
Turning to `CS(=O)(=O)Nc1ccc(C2=NN(C(=O)c3ccco3)C(c3ccc(F)cc3)C2)cc1` (centres undefined), the Potency was 12.6 µM (active).
For `Brc1ccc(/C=N/Nc2ncnc3c2cnn3Cc2ccccc2)cc1`, the Potency was 3.98 µM (active).
As to `CCCCc1nc2cc(C(=O)N3CCN(c4nc(C)cnc4C)CC3)ccc2o1`, the Potency is 12.6 µM (active).
With `Cc1cc(=O)oc2c1ccc1oc(/C(=N/O)c3ccccc3)c(C)c12`, the Potency was 7.94 µM (active).
For `Nc1nonc1-n1nnc(C(=O)N/N=C/c2ccc(Cl)cc2)c1-c1ccc2c(c1)OCO2`, the Potency is 0.0562 µM (active).
On to `Cc1ccccc1NC1=NCC(c2ccc([N+](=O)[O-])cc2)S1` (centres undefined), for which the Potency is 11.2 µM (active).
Take `COC(=O)c1ccc(C2N=C(c3cccs3)CC(c3ccccc3O)N2)cc1` (centres undefined): the Potency was 8.91 µM (active).
Regarding `COc1ccc(CN2CCN(Cc3cc4ccccc4o3)CC2CCO)cc1C` (centres undefined), the Potency was 14.1 µM (active).
`C/C=C(\C)CN1CCc2cc(OC)c(OC)cc2C1`: the Potency result was “inactive”.
With `CCNc1nc(NCC)n2c(SCC(=O)Nc3ccccc3F)nnc2n1`, the Potency is 12.6 µM (active).
Turning to `O=C(COc1ccccc1)Nc1nnc(-c2ccc(F)cc2)o1`, the Potency entry was “inactive”.
As to `COc1ccc(/C=C2\CN(Cc3ccccc3)C/C(=C\c3ccc(OC)c(O)c3)C2=O)cc1O`, the Potency is 0.891 µM (active).
Turning to `Cc1ccc(S(=O)(=O)N2CCCCC2C)cc1[N+](=O)[O-]` (centres undefined), the Potency result is “inactive”.
As to `O=C(NC1CCCCC1)C(c1ccncc1)N(Cc1ccccc1)C(=O)c1ccc(-c2ccccc2)[nH]1` (centres undefined), the Potency is 4.47 µM (active).
As for `Cc1ccc(CN(Cc2ccccn2)C(=O)Nc2ccc(C)c(C)c2)cc1`, the figure is 14.1 µM (active); as for `C/C(=C\C(=O)c1ccncc1)Nc1ccccc1O`, 14.1 µM (active); as for `CCN(CC)CCNC(=O)c1ccc(NC(=O)c2ccccc2-c2ccc(C(F)(F)F)cc2)cc1`, 12.6 µM (active).
With `CN(C)c1ccc(O)c2c1CC1CC3[C@@H](N(C)C)C(=O)C(C(N)=O)=C(O)[C@]3(O)C(=O)C1=C2O` (some centres undefined), the Potency is 2.24 µM (active).
Turning to `O=C(NCc1ccc2c(c1)OCO2)c1nc(S(=O)(=O)Cc2ccccc2F)ncc1Cl`, the Potency entry was “inactive”.
For `Cc1cc(C(C)(C)C)cc(C)c1CCNC(=O)c1ccc[n+]([O-])c1`, the Potency is 14.1 µM (active).
Take `CN(Cc1c(C(=O)N/N=C/c2cccc(O)c2)nnn1-c1nonc1N)c1ccccc1`: the Potency result is “inactive”.
Turning to `CN(C)c1ccc(CNc2ncnc3sccc23)cc1`, the Potency result was “inactive”.
For the compound `Cc1ccc(-c2csc(SCC(=O)c3c(N)n(C4CC4)c(=O)[nH]c3=O)n2)cc1`, the Potency result is “inactive”.
Consider `Cc1ccc(S(=O)(=O)N2CCN(C(=O)c3ccc(Br)o3)CC2)c(C)c1`, for which the Potency was 10 µM (active).
For `CCOC(=O)C1CCN(C(=O)C(=O)Nc2ccc3nc4n(c(=O)c3c2)CCCCC4)CC1`, the Potency is 14.1 µM (active).
For the compound `CCc1ccc(NC2=CC(=O)C(=O)c3ccccc32)cc1`, the Potency is 0.501 µM (active).
Take `O=C(Nc1ccccc1C(F)(F)F)N1CCN(c2ccc3nnc(-c4ccc(F)cc4)n3n2)CC1`: the Potency was 7.08 µM (active).
As for `COc1cc(/C=C/C(=O)OCC(=O)Nc2c(C)n(C)n(-c3ccccc3)c2=O)cc(OC)c1OC`, the entry is “inactive”.
Regarding `COC(=O)C1=C(C)NC2=C(C(=O)CC(c3cccs3)C2)C1c1ccsc1` (centres undefined), the Potency is 14.1 µM (active).
As for `CC(=O)NC[C@@H]1CN(c2ccc(N3CCOCC3)c(F)c2)C(=O)O1`, the Potency entry was “inactive”.
For `CN(CCOc1ccccc1)C(=O)C1CCC(=O)N(CCN2CCOCC2)C1` (centres undefined) the value was “inactive”.
For `CCOC(=O)CSc1nc2sc3c(c2c(=O)n1C1CCCCC1)CCN(C)C3`, the Potency is 3.16 µM (active).
As for `CN1CCN(C(=O)c2cc(COc3c(F)cccc3F)on2)CC1c1ccccc1` (centres undefined), the entry is “inactive”.
As to `OC(CN1C2=NCCN2c2ccccc21)c1ccc2c(c1)OCO2` (centres undefined), the Potency was 5.01 µM (active).
For `CCc1nc(SCC(=O)Nc2ccccc2OC)c2c(C)c(C)sc2n1` the value was 12.6 µM (active); for `C=CCC1(O)C(=O)N2C(=C1C(=O)OCC)c1ccc3ccccc3c1CC2(C)C` (centres undefined), 11.2 µM (active); for `CC(=O)N1c2ccc(S(=O)(=O)NCCC(=O)NC3CCCC(C)C3C)cc2CC1C` (centres undefined), 15.8 µM (active).
As for `Cc1ccc(C2C3=C(CC(C)(C)CC3=O)N=C3c4ccccc4C(=O)C32)cc1` (centres undefined), the Potency is 8.91 µM (active).
With `O=C(Cn1ncc2c3ccccc3n(Cc3cccc(Cl)c3)c2c1=O)NCc1ccccn1`, the Potency is 14.1 µM (active).
For `CC1(C)CC(=O)C2=C(C1)OC1=C(C(=O)CC(C)(C)C1)C2c1ccc(O)cc1O`, the Potency was 7.08 µM (active).
As to `CC(C)(C)OC(=O)[C@H]1[C@H](c2ccc([N+](=O)[O-])cc2)C2(C(=O)c3ccccc3C2=O)C2c3ccccc3C=NN21` (some centres undefined), the Potency is 4.47 µM (active).
Regarding `COc1ccc(CN2CCC(Oc3ccc(C(=O)NCc4ccccn4)cc3)CC2)c(F)c1`, the Potency was 12.6 µM (active).
In the case of `CCc1c(C(=O)NC2CCCc3ccccc32)[nH]c(C)c1C(C)=O` (centres undefined), the Potency entry was “inactive”.
For `CN(C)S(=O)(=O)N1CCN(c2ccnc3cc(Cl)ccc23)CC1` the value was 12.6 µM (active).
Consider `CCOC(=O)c1c(-c2ccc(F)cc2)csc1NC(=O)c1c(-c2ccccc2)noc1C`, for which the Potency was 8.91 µM (active).
Regarding `Cc1cccc(N2CCN(C(=O)C3CCN(c4ncnc5c4nc4n5CCCCC4)CC3)CC2)c1C`, the Potency is 14.1 µM (active).
In the case of `Cc1cc(C(=O)OC(C)C(=O)Nc2nc(-c3ccccc3)cs2)c(C)o1` (centres undefined), the Potency result was “inactive”.
Take `COc1ccc(-n2nc(C#N)c(Cl)cc2=O)cc1`: the Potency entry was “inactive”.
As to `Cc1ncc(CO)c(/C=N/NC(=S)Nc2ccc(F)cc2)c1O`, the Potency was 12.6 µM (active).
`COc1ccc(S(=O)(=O)N(C)c2ccc(C(=O)Nc3cccnc3)cc2)cc1OC`: the Potency is 14.1 µM (active).
With `CCN1C(=O)c2ccccc2Sc2ccc(C(=O)NCCCN3CCCCC3)cc21`, the Potency is 12.6 µM (active).
For `CCOc1ccc(S(=O)(=O)Nc2cc(S(=O)(=O)N(CC)CC)ccc2N2CCCC2)cc1` the value was 2.51 µM (active); for `O=C(NCc1ccco1)c1cc2sccc2n1Cc1ccc(F)cc1`, 12.6 µM (active).
As for `CCC1CCCCN1CCCNC(=O)CNC(=O)c1nn(-c2ccc(OC)c(Cl)c2)c(=O)c2ccccc12` (centres undefined), the figure is 11.2 µM (active); as for `Cc1ccc(N2C(=O)N3[C@H](c4ccc(F)cc4)[C@@H]4C(=O)N(C5CCCCC5)C(=O)[C@@H]4[C@]3(Cc3ccccc3)C2=O)cc1`, 5.62 µM (active); as for `O=C(NCCCN1CCCC1)c1ccc2c(c1)N(Cc1ccccc1F)C(=O)c1ccccc1S2=O` (centres undefined), 12.6 µM (active).
Take `CCOC(=O)c1c(C)sc2c1N(C(=O)CCl)c1cc(Cl)ccc1S2`: the Potency was 3.98 µM (active).
For `Cc1c(/C=N/Nc2nc3ccccc3[nH]2)c2ccccc2n1C`, the Potency was 0.708 µM (active).
Regarding `NC(=O)COc1ccc(NC(=O)CC23CC4CC(CC(C4)C2)C3)cc1`, the Potency was 11.2 µM (active).
Take `Cc1cc(=O)n2nc(N3CCCC(C(=O)NCc4ccc(Cl)cc4)C3)sc2n1` (centres undefined): the Potency was 12.6 µM (active).
As for `O=C(CCl)N1CCN(CC(=O)N2CCCC2)CC1`, the figure is 15.8 µM (active); as for `COCCN(C(=O)CCCC(=O)Nc1ccccn1)C(C(=O)NC1CCCCC1)c1ccc(C)cc1` (centres undefined), 11.2 µM (active); as for `O=S(=O)(Nc1cccc2ncccc12)c1cccs1`, 4.47 µM (active).
Consider `S=C(Nc1ccccc1Cl)N(Cc1ccccc1)Cc1cccnc1`, for which the Potency was 12.6 µM (active).
Consider `Cc1ccc(N/N=C/c2ccncc2)cc1`, for which the Potency entry is “inactive”.
`Nc1nonc1-n1nnc(C(=O)N/N=C/c2cccc(Cl)c2)c1-c1ccc2c(c1)OCO2`: the Potency is 0.126 µM (active).
For `COc1ccc(NC(=O)[C@H](Cc2c[nH]c3ccccc23)NC(=O)[C@@H]2Cc3ccccc3CN2)cc1`, the Potency was 7.94 µM (active).
In the case of `Brc1ccccc1-c1nnc(COc2ncnc3c2cnn3-c2ccccc2)o1`, the Potency entry was “inactive”.
With `CC(Sc1nc2cc(Cl)ccc2s1)C(=O)Nc1cccc(S(=O)(=O)N2CCOCC2)c1` (centres undefined), the Potency was 12.6 µM (active).
For the compound `Cc1ccc(S(=O)(=O)N(C)C)cc1NC(=O)c1cncc(Br)c1`, the Potency is 8.91 µM (active).
As for `O=C(CCN1C(=O)/C(=C/c2ccccc2)SC1=S)NCCc1ccc(O)cc1`, the entry is “inactive”; as for `Cc1ccc(CN2CCCCC2C(=O)Nc2ccc(Oc3cccnc3)cc2)o1` (centres undefined), 11.2 µM (active).
Turning to `Cn1cc([N+](=O)[O-])c(C(=O)Nc2cnn(Cc3ccc(F)cc3)c2)n1`, the Potency entry is “inactive”.
As for `Cc1ccc(C(=O)OCc2nnc(-c3ccc(Br)cc3)o2)cc1`, the Potency entry was “inactive”.
For `Cc1cc(Br)ccc1NC(=O)CNC(=O)Cn1ncc(Cl)c(Cl)c1=O`, the Potency is 12.6 µM (active).
For the compound `COc1ccc(C(=O)CSc2nnc(C3CCCCC3)n2N)c(OC)c1`, the Potency is 8.91 µM (active).
Consider `COc1ccc(Cl)cc1NC(=O)C1Cc2cc(S(=O)(=O)N3CCCC3)ccc2N1C(C)=O` (centres undefined), for which the Potency was 11.2 µM (active).
For the compound `CC(=O)Nc1cccc(C(=O)/C=C/c2ccc(C)cc2)c1`, the Potency is 15.8 µM (active).
Consider `CCCCOc1ccc(NC2=NC3(CCCC3)N=C(N)N2)cc1`, for which the Potency is 1.41 µM (active).
In the case of `CCCCCCn1ccc(=N)cc1`, the Potency was 7.08 µM (active).
As for `C=CCNC(=O)c1cnc2n(c1=O)CCS2`, the entry is “inactive”; as for `C=CCn1c(SCc2cc(=O)n3cc(C)ccc3n2)nnc1-c1ccc(F)cc1`, 14.1 µM (active).
For `O=C(CCN1C(=O)c2ccccc2C1=O)C1=NN[C@@H]2C(=O)N(c3ccc(F)cc3)C(=O)[C@H]12` the value was “inactive”.
